Results published in PubChem BioAssay AID493191 (Broad Institute, 2011).
The whole screen tested about 1,300 compounds, of which about 330 (25%) were called active. No rule for the calls is given here. These entries were drawn from the full list. Measured potencies and affinities stand elsewhere.

assay: growth inhibition of MALME3 cells – cell-based, CellTiter-Glo, cherry-picked, orthogonal assay for MITF inhibitor project, dose response (AID 493191); details: MALME3 melanoma viability, CellTiter-Glo luminescence, 24 h; series mostly up to 35 µM

Structure (SMILES)	outcome
Cc1ccc(NC(=O)Cc2noc3ccccc23)cc1	inactive
Cc1cnc(NC(=O)c2nn(C)cc2[N+](=O)[O-])s1	inactive
COc1ccccc1C(=O)Nc1nc(-c2ccc(S(=O)(=O)N3CCOCC3)cc2)cs1	inactive
O=C(O)c1cccc(N/N=C/c2cccs2)c1	inactive
O=C(N/N=C/c1cc([N+](=O)[O-])ccc1N1CCNCC1)c1ccc([N+](=O)[O-])cc1	inactive
Cc1cc(C(=O)Nc2ccc([N+](=O)[O-])cn2)cs1	inactive
O=C(O)c1cccc(N/N=C/c2ccc(OC(F)(F)F)cc2)c1	inactive
c1cnc(SCCOc2ccc3c(c2)CCC3)nc1	inactive
Cn1nnnc1Sc1ncnc2scc(-c3cccc(F)c3)c12	inactive
CC1CCCCC1NC(=O)/C(C#N)=C/c1ccccc1F (stereo not given)	inactive
COc1cccc(NC(=O)c2cnn(-c3ccccc3)c2C)c1	inactive
CCOc1ccc(NC(=O)c2ccc3snnc3c2)cc1	inactive
CCOc1ccc(-c2noc(CCC(=O)O)n2)cc1	inactive
Cc1nc(NC(=O)/C=C/c2ccccc2)n[nH]1	inactive
O=C(Nc1ccc(Cl)cc1)OCc1ccccn1	inactive
COc1ccc(C(=O)Nc2ccc3ccccc3c2)cc1OC	inactive
O=C(Nc1ccc(N2CCOCC2)cc1)c1cnsn1	inactive
O=C(CCCCl)NC(=S)Nc1ccc(N2CCOCC2)cc1	inactive
O=C(Nc1ccc2ncccc2c1)c1ccccc1Br	inactive
O=C(Nc1ccc2c(c1)OCCO2)c1coc2ccccc2c1=O	inactive
Brc1cccc(/C=N/Nc2nn[nH]n2)c1	inactive
CCN(CC)CC(=O)Nc1scc2c1c(=O)oc1ccccc12	inactive
Cc1ccc(Nc2nnc(-c3ccccc3N)o2)cc1C	inactive
C=CCOc1ccc(/C=C/C(C)=N\O)cc1	inactive
O=C(c1cc2ccccc2oc1=O)N(Cc1ccccc1)C1CCS(=O)(=O)C1 (stereo not given)	inactive

Structure (SMILES)	outcome
COc1ccc(C(=O)NCC(=O)c2ccccc2)cc1	inactive
NCCN1C(=O)S/C(=C\c2ccc3c(c2)OCO3)C1=O	inactive
CC(C)S(=O)(=O)c1csc(C(=O)Nc2ccc(F)cc2)c1N	inactive
O=C(NCc1ccc2c(c1)OCO2)c1cc(=O)[nH]c2ccccc12	inactive
CN(C)c1ccc(NC(=S)c2ccccn2)cc1	inactive
N/C(=N\OC(=O)c1ccc(Cl)cc1Cl)c1ccncc1	inactive
Cc1ccc(-n2nnnc2Sc2nc([N+](=O)[O-])nn2C)c(C)c1	inactive
Cc1ccc(-n2cc(CNCCCn3cccn3)c(-c3cccc(C)c3)n2)cc1	inactive
C=C1C(=O)O[C@@]23[C@H]1CC[C@@H](C)[C@@H]2CC[C@@]1(C)O[C@@H]31	inactive
Cc1ccc(C2CC(C(F)(F)F)n3nc(C(=O)NCc4c(C)nn(C)c4C)c(Cl)c3N2)cc1 (stereo not given)	inactive
Cn1c(/C=C/c2ccc(Cl)cc2)nc2ccccc2c1=O	inactive
COc1cccc(-c2csc3ncnc(Sc4nnnn4C)c23)c1	inactive
Cc1ccc(-c2noc(CN3CCCCC3)n2)cc1	inactive
O=C(Nc1ccc(N2CCOCC2)c(Cl)c1)c1cccc(F)c1	inactive
C=CCn1cccc(C(=O)Nc2ccc(C)c(Cl)c2)c1=O	inactive
Cc1ccc2nc(NC(=O)CSCC(=O)OCC(=O)c3ccccc3)sc2c1	inactive
O=C(O)c1ccc(N/N=C/c2ccc3nccnc3c2)cc1	inactive
Clc1nccnc1N/N=C/c1ccc(Br)cc1	inactive
CCSC1(SCC)N=C(N)C2(C#N)C(c3ccc(F)cc3)C12C#N (stereo not given)	inactive
O=C(COC(=O)c1ccc[nH]c1=O)Nc1ccc(N2CCCCC2)cc1	inactive
CCOc1ccc(-c2nnc(-c3cccs3)o2)cc1OCC	inactive
CCOC(=O)C1(Cc2cccc(OC)c2)CCCN(C(=O)CSC)C1 (stereo not given)	inactive
CCOc1ccc(NC(=O)CCC(=O)N/N=C/c2ccc([N+](=O)[O-])s2)cc1	inactive
O=C(Cc1ccccc1)NCC(=O)N/N=C/c1ccc([N+](=O)[O-])s1	inactive
COc1ccc(NC(C)C(=O)N/N=C/c2ccc([N+](=O)[O-])s2)cc1 (stereo not given)	inactive

Structure (SMILES)	outcome
Cc1onc(-c2ccccc2)c1C(=O)N/N=C/c1ccc([N+](=O)[O-])s1	inactive
O=C(/C=C\c1ccccc1)NCC(=O)N/N=C/c1ccc(O)cc1O	inactive
N/C(=N\OC(=O)c1cccc(F)c1)c1cccc([N+](=O)[O-])c1	inactive
COc1ccc(-c2csc(N(C)C(=O)c3ccco3)n2)cc1	inactive
COCCn1c(C)cc(C(=O)COC(=O)c2ccccc2Br)c1C	inactive
CC(/C=C1\SC(=O)N(CCCC(=O)O)C1=O)=C\c1ccccc1	inactive
CCN(Cc1ccc(OC)c(F)c1)C(=O)CCl	inactive
c1ccc(OCc2nc3ccccc3[nH]2)cc1	inactive
COc1cccc2c1C(=O)C=C(C)C2=O	inactive
N#CC1=C(c2ccccc2)/C(=C/c2ccccc2)OC1=O	inactive
Cc1cc(C=C2C(=O)c3ccccc3C2=O)c(C)n1-c1ccccc1	inactive
O=C(O)c1ccccc1C(=O)Nc1ccc(Oc2cccc3ccccc23)cc1	inactive
Cc1ccc(N2C(=O)c3ccc(N)cc3C2=O)cc1C	inactive
COc1ccc(/C=N/Nc2cc(C)nc(-n3nc(C)cc3C)n2)c(OC)c1	inactive
O=C1CCC2S/C(=C/Nc3ccc(C(F)(F)F)cc3)C(=O)N12 (stereo not given)	inactive
Cc1nc(C)c(C(=O)N/N=C/c2cc(Br)ccc2O)s1	inactive
CC(C)C(=O)NC(c1ccco1)c1ccc2cccnc2c1O (stereo not given)	inactive
C=CCN=C1NN=C(c2ccc3c(c2)OCCO3)CS1	inactive
C=CCn1c(C)cc(C2=NNC(=NC(C)(C)C)SC2)c1C	inactive
COc1ccccc1NC(=O)c1cnc(SCC(=O)NCC2CCCO2)n(C)c1=O (stereo not given)	inactive
Cc1nc(Sc2nnnn2C)c2c3c(sc2n1)CCC3	inactive
CCOCCCNC(=O)/C(C#N)=C/c1ccc(Cl)c([N+](=O)[O-])c1	inactive
COCCNC(=O)/C(C#N)=C/c1cccc(/C=C(\C#N)C(=O)NCCOC)c1	inactive
CCCOc1ccc(C(=O)Nc2ccc3c(c2)OCCO3)cc1	inactive
CC1CCCC(NC(=O)NC(=O)CCl)C1C (stereo not given)	inactive
